Source: PubChem BioAssay (Broad Institute)
AF4-AF9 inh: inhibitors of human MLL-AF4/AF9 interaction | P42568 | AlphaScreen, biotin-AF4 peptide binding to FLAG-AF9 | inhibition, % at 10 µM | 0.47% of 350,000 active;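 active = every replicate reaching a set inhibition limit, whatever the replicate mean, cut at about 25% in these data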;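 note: 0% = plate neutral control median and 100% = total signal loss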
GSIS activator: GLuc luminescence reporter in INS-1E cells, primary screen for activators of glucose-dependent secretion of insulin. INS-1E GLuc reporter insulin secretion, 2-3 h. activation, % at 16.6 µM. 0.61% of 370,000 active;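 active = lowest replicate activation of at least 40%, so every replicate reaches that level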;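 note: 0% = median of neutral control wells and 100% = median of IBMX positive control wells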
Env fusion inh: blocks HIV Env-driven cell-cell fusion. HeLa-JRFL Env/CEM21 cell fusion, luciferase. inhibition, % at 12.3 µM. 1.1% of 360,000 active. AID 651610;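 active = mean replicate inhibition score of at least 50 and every replicate individually at or above 50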;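 note: 0% = plate neutral controls and 100% = maraviroc near 300 nM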
NSD2 HMT inh: blocks human histone methyltransferase NSD2. inhibition, % at 12.5 µM. O96028. NSD2 peptide methylation, AlphaScreen, 120 min. 0.54% of 310,000 active; in the data active = inhibition above about 50%
Target sequence (O96028 whole entry, looked up): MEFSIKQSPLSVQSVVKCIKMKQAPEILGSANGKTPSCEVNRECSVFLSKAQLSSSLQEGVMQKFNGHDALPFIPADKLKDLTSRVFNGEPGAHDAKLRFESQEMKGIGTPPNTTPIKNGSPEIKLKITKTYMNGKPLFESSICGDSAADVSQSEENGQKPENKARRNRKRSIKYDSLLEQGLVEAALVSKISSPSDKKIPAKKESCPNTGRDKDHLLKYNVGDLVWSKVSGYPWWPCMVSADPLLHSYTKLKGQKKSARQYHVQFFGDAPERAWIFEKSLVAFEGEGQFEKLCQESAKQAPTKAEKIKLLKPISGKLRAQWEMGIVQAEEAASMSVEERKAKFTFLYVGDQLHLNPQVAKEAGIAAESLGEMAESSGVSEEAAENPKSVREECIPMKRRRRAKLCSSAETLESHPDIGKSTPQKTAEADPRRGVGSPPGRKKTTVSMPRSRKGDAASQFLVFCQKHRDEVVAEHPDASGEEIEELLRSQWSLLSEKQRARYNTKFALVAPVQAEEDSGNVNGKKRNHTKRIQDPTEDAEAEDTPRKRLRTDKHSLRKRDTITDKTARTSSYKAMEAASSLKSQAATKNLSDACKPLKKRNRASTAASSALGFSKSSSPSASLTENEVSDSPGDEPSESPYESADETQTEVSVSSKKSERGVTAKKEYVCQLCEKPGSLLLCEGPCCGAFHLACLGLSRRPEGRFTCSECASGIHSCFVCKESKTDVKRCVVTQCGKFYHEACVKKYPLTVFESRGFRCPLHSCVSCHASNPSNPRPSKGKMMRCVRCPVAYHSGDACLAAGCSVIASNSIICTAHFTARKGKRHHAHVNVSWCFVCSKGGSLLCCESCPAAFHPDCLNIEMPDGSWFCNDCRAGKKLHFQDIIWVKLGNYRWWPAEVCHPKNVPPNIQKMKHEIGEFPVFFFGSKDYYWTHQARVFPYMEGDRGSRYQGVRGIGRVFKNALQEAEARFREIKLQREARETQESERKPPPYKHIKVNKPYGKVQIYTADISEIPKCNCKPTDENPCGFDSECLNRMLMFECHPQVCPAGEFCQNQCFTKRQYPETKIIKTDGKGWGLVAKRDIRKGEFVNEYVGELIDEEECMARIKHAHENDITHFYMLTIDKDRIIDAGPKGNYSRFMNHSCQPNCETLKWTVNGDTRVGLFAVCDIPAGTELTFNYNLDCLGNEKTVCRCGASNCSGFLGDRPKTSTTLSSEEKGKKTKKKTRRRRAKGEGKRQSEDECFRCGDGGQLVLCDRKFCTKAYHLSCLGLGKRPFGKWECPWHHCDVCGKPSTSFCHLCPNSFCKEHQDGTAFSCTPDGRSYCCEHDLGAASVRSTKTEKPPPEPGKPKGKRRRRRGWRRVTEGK
PGC1a acetyl inh: lowers PGC1a acetylation signal in U2OS cells; inhibition, % at 15.6 µM; 0.17% of 350,000 active; AlphaScreen anti-acetyl-lysine; with virally co-expressed GCN5 acetyltransferase;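 active = every replicate shows inhibition of at least 40%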;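 note: 0% = neutral control wells and 100% = positive control wells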
Active calls of the source: *; ! = repeats disagree; [ ] = another dose, or the depositor's remark. This is a sample that favours compounds with a hit; in the whole collection about 2.1% have one here.

How did N#Cc1c(NC(=O)CSc2nnc(-c3ccncc3)n2CC2CCCO2)sc2c1CCCC2 (centres undefined) do in these assays?
Env fusion inh: 38.7; NSD2 HMT inh: 1.9; PGC1a acetyl inh: 2.5

What do the screens show for `COc1ccc(N2CC(NS(=O)(=O)c3cccs3)CC2=O)cc1OC` (centres undefined)?
AF4-AF9 inh: 2.8; GSIS activator: 41.1*; Env fusion inh: 2.4; NSD2 HMT inh: -0.2

What do the screens show for `Nc1ncnc2c1ncn2C1O[C@H](CO)[C@@H](O)[C@@H]1O` (some centres undefined)?
AF4-AF9 inh: 2.7; GSIS activator: -0.2; Env fusion inh: -2.5; PGC1a acetyl inh: -0.1

How did N#C[C@@H]1[C@H](c2ccccc2C2=CCCCC2)[C@H](CO)N1C(=O)Cc1ccncc1 do in these assays?
AF4-AF9 inh: -0.9; GSIS activator: -16.1; PGC1a acetyl inh: 44.7*

What do the screens show for `COc1cc2nc(N(CCCN(C)C)C(=O)c3ccc(S(=O)(=O)N4CCc5ccccc54)cc3)sc2cc1OC`?
AF4-AF9 inh: 9.4; GSIS activator: -55.9; NSD2 HMT inh: 4.1; PGC1a acetyl inh: -9.3

Results for CC#CC[N+](C)(C)CCCCCCCCCCCC ?
AF4-AF9 inh: 2.6; GSIS activator: -35.2; Env fusion inh: 62.4*

How did O=c1[nH]c2cnn(-c3ccccc3)c2c(=O)n1O do in these assays?
AF4-AF9 inh: -5.9; GSIS activator: 11.3; Env fusion inh: -2.0; NSD2 HMT inh: -1.8

Results for CC(NC(=O)c1cc(Br)ccc1Br)c1ccccc1 (centres undefined) ?
AF4-AF9 inh: -4.6; GSIS activator: 10.1; Env fusion inh: 4.7; NSD2 HMT inh: -0.6

What do the screens show for `Cc1[nH]nc2c1C1(C(=O)N(Cc3ccc(Cl)cc3)c3ccccc31)C(C#N)=C(N)O2` (centres undefined)?
Env fusion inh: 85.2*; NSD2 HMT inh: -0.5; PGC1a acetyl inh: -3.1

How did CN1c2ccc(C3=CCCCC3)cc2[C@@H]2[C@@H](CCN2C(=O)C2CCC2)[C@@H]1CO do in these assays?
AF4-AF9 inh: 28.4*; GSIS activator: 1.9

How did CCOC(=O)c1c(CN(C)C)n(C)c2ccc(OC(C)=O)cc12 do in these assays?
NSD2 HMT inh: 2.4

Results for C[C@@H]1CCCCO[C@@H](CN(C)Cc2ccc(C(F)(F)F)cc2)[C@H](C)CN([C@@H](C)CO)C(=O)c2cc(NC(=O)Cc3ccccc3)ccc2O1 ?
GSIS activator: -12.0; Env fusion inh: inconclusive; PGC1a acetyl inh: 2.3

How did CCCCn1c(N)c(N(CC)C(=O)c2c(CC)noc2C)c(=O)[nH]c1=O do in these assays?
AF4-AF9 inh: -2.5; GSIS activator: 15.3; NSD2 HMT inh: -11.5; PGC1a acetyl inh: -8.6

How did COc1ccc(NC(=O)C2C3C=CC4(O3)C2C(=O)N(CCN2CCCCC2C)C4C(=O)NC2CCCC(C)C2C)cc1 (centres undefined) do in these assays?
AF4-AF9 inh: -0.2; GSIS activator: 92.3*; Env fusion inh: 3.3; NSD2 HMT inh: 1.2; PGC1a acetyl inh: -7.2

Results for CC(C)NC(=O)Nc1ccc2c(c1)C(=O)N([C@H](C)CO)C[C@@H](C)[C@@H](CN(C)S(=O)(=O)c1cn(C)cn1)O2 ?
AF4-AF9 inh: -3.7; GSIS activator: -3.9; Env fusion inh: -9.4[16.7 µM]; PGC1a acetyl inh: 1.0

What do the screens show for `O=C(Nc1ccc(Br)cc1)c1cc2ccccn2n1`?
AF4-AF9 inh: -1.2; GSIS activator: 54.3*; Env fusion inh: -105.0; NSD2 HMT inh: -2.1; PGC1a acetyl inh: -8.4

Results for C=CCSc1nc(=O)n2cccc(C)c2n1 ?
AF4-AF9 inh: -3.6; GSIS activator: 66.7*; PGC1a acetyl inh: -1.2

Results for C(=N\Nc1nc2ccccc2[nH]1)/C1CCCCC1 ?
AF4-AF9 inh: 25.7*; GSIS activator: -11.5; Env fusion inh: 17.6; NSD2 HMT inh: 0.6

How did CN(C)CC(=O)Nc1ccc2c(c1)[C@H]1C[C@H](CC(=O)NCc3cc(F)ccc3F)O[C@@H](CO)[C@H]1O2 do in these assays?
AF4-AF9 inh: -2.1; GSIS activator: 7.8; Env fusion inh: -4.9[16.7 µM]; PGC1a acetyl inh: 7.0

What do the screens show for `Cc1ccc(C(C)C)c(OCC(=O)NNC(=O)Cc2ccc(S(=O)(=O)N3CCOCC3)s2)c1`?
AF4-AF9 inh: -2.2; GSIS activator: -33.3; Env fusion inh: -2.2; NSD2 HMT inh: -0.5; PGC1a acetyl inh: 3.8

Results for Cn1cccc1C(=S)N1CCOCC1 ?
NSD2 HMT inh: 27.4; PGC1a acetyl inh: -4.2

How did O=[N+]([O-])c1ccccc1/C=N/N1CCN(Cc2ccccc2)CC1 do in these assays?
AF4-AF9 inh: inconclusive; GSIS activator: 5.0; Env fusion inh: -24.5; NSD2 HMT inh: 30.2; PGC1a acetyl inh: 1.5

Results for CCOc1ccc(NC(=O)NCc2ccccn2)cc1 ?
AF4-AF9 inh: 0.2; GSIS activator: 19.3; Env fusion inh: 57.5*; NSD2 HMT inh: -2.4

Results for Cc1ccc(-c2nn(-c3ccccc3)cc2/C=C(\C#N)C(=O)NCc2ccccc2)cc1 ?
GSIS activator: 19.7; Env fusion inh: -75.8; NSD2 HMT inh: 32.0

Results for Cc1cc(C)cc(NC(=O)C2CCN(c3cnccn3)CC2)c1 ?
AF4-AF9 inh: -0.8; GSIS activator: -7.0; Env fusion inh: -4.1; NSD2 HMT inh: 0.2; PGC1a acetyl inh: -0.7

What do the screens show for `Cc1cc(C(C)(C)C)ccc1NC(=O)CC(C)(C)CC(=O)O`?
AF4-AF9 inh: 25.9*; GSIS activator: -13.8; Env fusion inh: -47.4; NSD2 HMT inh: -2.4; PGC1a acetyl inh: 5.7

What do the screens show for `CC(C)N1C(=O)N(c2cccc(Cl)c2)C(C)(O)CC1(C)C` (centres undefined)?
AF4-AF9 inh: -2.0; GSIS activator: 63.6*; Env fusion inh: 7.3; NSD2 HMT inh: 1.3

How did CCCC#Cc1ccc([C@@H]2[C@H]3CN(C(=O)Nc4ccccc4)CC(=O)N3[C@H]2CO)cc1 do in these assays?
GSIS activator: -6.5

How did COc1ccccc1CNS(=O)(=O)c1cc(-c2cc(C)no2)ccc1C(C)C do in these assays?
AF4-AF9 inh: -1.3; GSIS activator: 46.5*; Env fusion inh: -5.5; NSD2 HMT inh: -0.3; PGC1a acetyl inh: -5.2

Results for O=C(c1ccccc1)N1CCCc2ccccc21 ?
GSIS activator: 27.4; NSD2 HMT inh: -0.9; PGC1a acetyl inh: -12.3

Results for Cc1c(C(=O)Nc2nccs2)sc2nc(-c3cccs3)cc(C(F)(F)F)c12 ?
Env fusion inh: 56.7*; NSD2 HMT inh: 3.9; PGC1a acetyl inh: 3.8

How did Cc1cc(Cl)ccc1C(=O)C1CCCN(C(=O)c2cscn2)C1 (centres undefined) do in these assays?
AF4-AF9 inh: 0.0; GSIS activator: 9.8; Env fusion inh: 15.8; NSD2 HMT inh: -2.8; PGC1a acetyl inh: -0.9
